Bioassay records as filed in PubChem BioAssay.
Rows were chosen to be rich in hits. Some 6.3% of all compounds tested hit in one or more screens of this group.
NADH coupling: inhibitors of PK/LDH coupling enzymes, profiling panel, artefact control, biochemical, MLSMR library; coupled PK/LDH NADH assays, four targets; IC50, µM (highest dose often 10 µM); 65,000 tested, 0.02% active; AID 774, 2007;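 active = single-dose screening hits from any of four coupled enzyme assays that gave an IC50 when retested across doses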;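 note: the DPM-DC format reads NADH fluorescence rather than 340 nm absorbance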
PMK inhibit: S. pneumoniae PMK inhibitors, primary screen, biochemical, mevalonate pathway, pilot trial included; phosphomevalonate kinase (Streptococcus pneumoniae D39); purified PMK, PK/LDH-coupled NADH absorbance 340 nm; inhibition, % at 10 µM; 65,000 tested, 0.49% active; AID 539, 2006;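 active = top-ranked compounds by inhibition in the single 10 µM screen, taking a fixed number of the strongest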
Abs 340nm: compound light absorbance at 340 nm, profiling panel, artefact control, biochemical, MLSMR library, data from PS, PMK, MK assays; AID 708, 2007; 65,000 tested, under 10 active; fold change at 10 µM; compound absorbance at 340 nm, fold over control;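 active = at 10 µM dose, initial 340 nm absorbance at least 2 fold that of control wells; inactive = change under 2 fold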;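 note: initial absorbance extrapolated from kinetic A340 decline of NADH oxidation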
MK inhibit: S. pneumoniae MK inhibitors, primary screen, biochemical, PK/LDH-coupled NADH absorbance; inhibition, % at 10 µM; 65,000 tested, 0.48% active; purified MK, PK/LDH-coupled NADH absorbance 340 nm; AID 555, 2006; mevalonate kinase [Streptococcus pneumoniae D39];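 active = ranked among the strongest by inhibition in the single 10 µM screen, a fixed top-ranked set picked for dose follow-up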
Autofluor 339: intrinsic fluorescence of library compounds, ex339/em460 – biochemical, MLSMR library, data from DPM-DC assay, artefact control, profiling panel. compound autofluorescence, ex339/em460 nm, NADH buffer; stronger effect = higher value; 1 = no-compound wells, NADH background. fluorescence fold increase at 10 µM. 65,000 tested, 5.5% active. AID 709, 2007;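 active = at 10 µM, mean starting fluorescence two-fold or more over control wells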;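 note: signal is the first read of a kinetic run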
Spn DPM-DC inh: S. pneumoniae DPM-DC inhibitors, primary screen, biochemical, PK/LDH-coupled NADH fluorescence. purified DPM-DC. diphosphomevalonate decarboxylase (Streptococcus pneumoniae D39). calls only at 10 µM. 65,000 tested, 0.49% active. AID 556, 2006;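 active = the 320 compounds with the highest percent inhibition in the single-dose primary screen, excluding strongly autofluorescent ones, cut at about 32% in these data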;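 note: kinetic rate of NADH fluorescence loss reporting ADP formed by the decarboxylase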
Each line names hits and unclear results; the compound was inactive in the other large screens.

Nc1nc(-c2cccs2)c(NC(=O)c2ccccc2)s1	none
CC(=O)NC(Cc1ccc(F)cc1)C(=O)N1CCN(C(=O)NCc2ccccc2)CC1 (configuration not stated)	none
CCOC(=O)c1ccc(Cn2c(-c3ccccc3)nnc2-c2ccccc2)o1	none
COCc1cc(C)c(C#N)c(=S)[nH]1	MK inhibit 58.0
Cc1cc(C)nc(N2CCC(C(=O)Nc3nnc(C)s3)CC2)n1	none
O=C(CN1CCC(NC(=O)c2cccc(F)c2)CC1)NCc1ccccc1F	none
COc1cc(-c2nc3cnccc3n2C)cc(OC)c1OC	Spn DPM-DC inh active
COc1ccc(C2=NOC3(CC(=O)N(c4ccc(C)cc4)C3=O)C2)c(OC)c1 (configuration not stated)	none
Nc1ccc(-c2nc3ccccc3[nH]2)cc1	Autofluor 339 2.1 (not shown: Spn DPM-DC inh)
COc1ccc(S(=O)(=O)N2CCCC(C(=O)NCc3ccncc3)C2)cc1 (configuration not stated)	none
COc1ccc2[nH]c(=O)c(CNC3CCCCC3)cc2c1	Autofluor 339 2.7 (not shown: Spn DPM-DC inh)
Cc1occc1-c1nnc(SCC(=O)N2CCOCC2)n1Cc1ccco1	PMK inhibit 27
CCOC(=O)CC(=O)CSc1nc2c(cc1C#N)CCCCCC2	Autofluor 339 2.4 (not shown: Spn DPM-DC inh)
CCNc1nc(NC(C)C)nc(Oc2ccc(OCCOc3ccc(C)cc3)nn2)n1	none
C=C(C)CSc1nc2c(cc1C#N)CCC2	none
CCOC(=O)c1[nH]c2cc(OC)c(OC)cc2c1NC(=O)C(C)N1CCN(Cc2ccccc2)CC1 (configuration not stated)	Autofluor 339 2.5 (not shown: Spn DPM-DC inh)
CCOc1ccc(CN2CCN(c3cc(C)nc4c5c(C)cc(C)nc5nn34)CC2)cc1	Autofluor 339 3.1 (not shown: Spn DPM-DC inh)
COC(=O)c1[nH]c2cc(OC)c(OC)cc2c1NC(=O)CN1CCN(Cc2ccccc2)CC1	Autofluor 339 3.72 (not shown: Spn DPM-DC inh)
Cc1cccc(OCC(O)Cn2c(NCc3cccnc3)nc3c2c(=O)[nH]c(=O)n3C)c1 (configuration not stated)	none
c1ccc2c(c1)NC1(CCCCC1)n1c-2nc2ccccc21	Autofluor 339 3.7 (not shown: Spn DPM-DC inh)
CCN1CCN(C(=O)Nc2cccc3ccccc23)CC1	none
COc1cccc(NC(=O)CCSc2nnc3scc(-c4ccccc4)n23)c1	none
CCOC(=O)c1cc2sccc2n1CC(=O)N1CCN(C(=O)c2ccco2)CC1	none
CN1CCN(Cc2c(O)ccc3c(-c4ccccc4)cc(=O)oc23)CC1	none
C=CCNS(=O)(=O)c1cccc2cc(C(=O)O)c(O)cc12	Autofluor 339 2.3
CCc1cccc(NC(=O)CS(=O)Cc2nc(-c3ccc(C)cc3)oc2C)c1 (configuration not stated)	none
COc1ccc(NC(=O)NCCCN2CCc3ccccc3C2)cc1	none
Cc1ccc(N(C(=O)Cn2nnc3ccccc32)C(C(=O)NC2CCCCC2)c2cn(C)nc2C)cc1 (configuration not stated)	none
CCNc1nnc(-c2ccccc2OC)s1	Autofluor 339 2.06 (not shown: Spn DPM-DC inh)
COc1ccc(C2(C)NC(=O)N(Cc3cc(Cl)cc4c3OCOC4)C2=O)cc1OC (configuration not stated)	PMK inhibit 31
CN(C)c1oc(-c2ccccc2F)nc1C#N	Autofluor 339 2.4 (not shown: Spn DPM-DC inh)
CCOc1ccccc1C(=O)NCC(=O)OCC(=O)c1ccc2c(c1)OCCO2	PMK inhibit 26
N#C/C(C(=O)N1CCOCC1)=C1/SC=C(c2ccccc2)N1c1ccccc1	none
Cc1cc(NC(=O)c2cc(C3CC3)on2)no1	MK inhibit 57.0
CCOC(=O)c1c(C)n(OCc2ccccc2)c2ccc3nonc3c12	Autofluor 339 2.2 (not shown: Spn DPM-DC inh)
C=CCNc1nc(N2CCCC2)nc2ccccc12	Autofluor 339 2.7, Spn DPM-DC inh active
